# Data published in ChEMBL document CHEMBL1961873, “Compounds: GSK PKIS; Assays: Nanosyn kinase panel” (2012).
# Legend:
# [1] = target: T1, Tyrosine-protein kinase receptor TYRO3 (Homo sapiens) (UniProt Q06418); conditions: at 1 µM
# T1 sequence (whole entry): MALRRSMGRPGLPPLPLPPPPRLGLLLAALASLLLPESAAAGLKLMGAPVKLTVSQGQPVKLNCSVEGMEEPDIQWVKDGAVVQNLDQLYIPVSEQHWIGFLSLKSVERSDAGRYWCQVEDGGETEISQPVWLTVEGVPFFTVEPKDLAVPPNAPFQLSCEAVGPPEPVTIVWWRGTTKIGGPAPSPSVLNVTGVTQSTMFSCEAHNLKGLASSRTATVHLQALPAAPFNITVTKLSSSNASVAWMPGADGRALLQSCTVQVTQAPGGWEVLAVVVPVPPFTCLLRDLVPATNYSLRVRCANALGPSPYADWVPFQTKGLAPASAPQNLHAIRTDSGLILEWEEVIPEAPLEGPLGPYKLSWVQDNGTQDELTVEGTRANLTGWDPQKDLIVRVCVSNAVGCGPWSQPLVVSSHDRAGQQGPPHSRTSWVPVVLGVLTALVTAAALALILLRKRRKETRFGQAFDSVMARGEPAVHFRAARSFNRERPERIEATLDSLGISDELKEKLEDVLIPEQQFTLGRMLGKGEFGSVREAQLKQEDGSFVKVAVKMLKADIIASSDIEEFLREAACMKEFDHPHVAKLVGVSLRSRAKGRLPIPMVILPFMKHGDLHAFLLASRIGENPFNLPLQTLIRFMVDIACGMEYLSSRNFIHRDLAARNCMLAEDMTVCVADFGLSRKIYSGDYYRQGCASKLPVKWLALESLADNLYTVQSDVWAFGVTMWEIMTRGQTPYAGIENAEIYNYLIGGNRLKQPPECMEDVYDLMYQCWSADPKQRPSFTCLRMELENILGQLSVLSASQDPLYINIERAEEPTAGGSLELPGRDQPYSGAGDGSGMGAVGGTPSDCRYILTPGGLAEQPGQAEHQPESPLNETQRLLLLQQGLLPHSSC
# [2] = target: Tyrosine-protein kinase Yes (Homo sapiens) (UniProt P07947); conditions: at 0.1 µM
# [3] = target: Tyrosine-protein kinase Yes (Homo sapiens) (UniProt P07947); conditions: at 1 µM
# [4] = target: T2, Tyrosine-protein kinase ZAP-70 (Homo sapiens) (UniProt P43403); conditions: at 0.1 µM
# T2 sequence (whole entry): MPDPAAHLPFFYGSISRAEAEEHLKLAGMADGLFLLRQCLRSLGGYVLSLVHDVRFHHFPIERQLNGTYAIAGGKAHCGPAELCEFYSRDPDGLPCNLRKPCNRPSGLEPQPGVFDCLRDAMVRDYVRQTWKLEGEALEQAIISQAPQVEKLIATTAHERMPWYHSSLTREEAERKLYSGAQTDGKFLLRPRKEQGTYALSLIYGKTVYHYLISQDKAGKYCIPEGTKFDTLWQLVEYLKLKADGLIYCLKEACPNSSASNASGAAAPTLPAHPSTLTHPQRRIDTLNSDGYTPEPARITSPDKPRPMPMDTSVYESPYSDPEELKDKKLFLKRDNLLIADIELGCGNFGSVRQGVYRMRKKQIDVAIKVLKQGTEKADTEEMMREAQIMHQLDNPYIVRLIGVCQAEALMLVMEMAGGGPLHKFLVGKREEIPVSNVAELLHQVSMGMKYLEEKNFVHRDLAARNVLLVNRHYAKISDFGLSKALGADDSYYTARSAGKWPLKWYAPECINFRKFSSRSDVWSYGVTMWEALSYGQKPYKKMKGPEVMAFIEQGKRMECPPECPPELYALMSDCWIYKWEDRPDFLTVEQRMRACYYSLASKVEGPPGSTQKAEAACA
# [5] = target: T2, Tyrosine-protein kinase ZAP-70 (Homo sapiens); conditions: at 1 µM
# [6] = target: Serine/threonine-protein kinase B-raf (Homo sapiens) (UniProt P15056); conditions: at 0.1 µM
# [7] = target: Serine/threonine-protein kinase B-raf (Homo sapiens) (UniProt P15056); conditions: at 1 µM
# [8] = system: Serine/threonine-protein kinase B-raf (Homo sapiens), P15056 [V600E]; conditions: at 0.1 µM
# [9] = system: Serine/threonine-protein kinase B-raf (Homo sapiens), P15056 [V600E]; conditions: at 1 µM
# [10] = target: RAF proto-oncogene serine/threonine-protein kinase (Homo sapiens) (UniProt P04049); conditions: at 0.1 µM;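 note: values are mean CRAF kinase inhibition from profiling of the GSK Published Kinase Inhibitor Set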
# Sequence of RAF proto-oncogene serine/threonine-protein kinase (Homo sapiens) (P04049 whole entry): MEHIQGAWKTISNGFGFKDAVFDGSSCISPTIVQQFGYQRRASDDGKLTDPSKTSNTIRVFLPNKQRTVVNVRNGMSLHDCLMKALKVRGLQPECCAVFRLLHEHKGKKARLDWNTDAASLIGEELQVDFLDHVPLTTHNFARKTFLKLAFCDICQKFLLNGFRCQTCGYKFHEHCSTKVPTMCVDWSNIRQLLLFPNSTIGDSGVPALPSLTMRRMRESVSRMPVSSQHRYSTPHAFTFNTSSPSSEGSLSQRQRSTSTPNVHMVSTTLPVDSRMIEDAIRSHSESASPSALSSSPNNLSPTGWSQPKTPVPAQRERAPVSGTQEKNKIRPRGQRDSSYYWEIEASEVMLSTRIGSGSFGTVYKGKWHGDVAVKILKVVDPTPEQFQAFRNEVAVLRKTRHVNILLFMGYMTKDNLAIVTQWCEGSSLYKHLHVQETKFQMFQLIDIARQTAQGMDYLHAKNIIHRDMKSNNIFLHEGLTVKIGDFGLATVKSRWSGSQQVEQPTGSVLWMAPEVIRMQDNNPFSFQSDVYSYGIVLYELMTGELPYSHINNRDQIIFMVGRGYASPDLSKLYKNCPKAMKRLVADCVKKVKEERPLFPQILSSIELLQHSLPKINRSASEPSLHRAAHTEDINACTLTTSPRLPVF
# Sequence of Tyrosine-protein kinase Yes (Homo sapiens) (P07947 2-543 limits assumed): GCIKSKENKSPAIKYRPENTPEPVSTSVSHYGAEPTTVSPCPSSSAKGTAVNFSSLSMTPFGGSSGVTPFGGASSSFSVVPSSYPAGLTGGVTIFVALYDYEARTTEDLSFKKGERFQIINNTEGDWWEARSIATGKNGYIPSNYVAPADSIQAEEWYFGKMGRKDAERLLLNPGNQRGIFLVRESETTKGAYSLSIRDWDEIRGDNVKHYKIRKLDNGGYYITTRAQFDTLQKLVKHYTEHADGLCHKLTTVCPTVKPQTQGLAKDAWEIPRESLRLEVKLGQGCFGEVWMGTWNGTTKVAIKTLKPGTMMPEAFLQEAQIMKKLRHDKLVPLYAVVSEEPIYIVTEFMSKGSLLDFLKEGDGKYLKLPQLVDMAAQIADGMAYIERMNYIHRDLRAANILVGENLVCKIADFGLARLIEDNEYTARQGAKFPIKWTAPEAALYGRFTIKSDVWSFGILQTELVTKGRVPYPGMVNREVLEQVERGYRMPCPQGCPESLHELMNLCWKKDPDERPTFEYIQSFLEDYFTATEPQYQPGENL
# Sequence of Serine/threonine-protein kinase B-raf (Homo sapiens) (P15056 whole entry): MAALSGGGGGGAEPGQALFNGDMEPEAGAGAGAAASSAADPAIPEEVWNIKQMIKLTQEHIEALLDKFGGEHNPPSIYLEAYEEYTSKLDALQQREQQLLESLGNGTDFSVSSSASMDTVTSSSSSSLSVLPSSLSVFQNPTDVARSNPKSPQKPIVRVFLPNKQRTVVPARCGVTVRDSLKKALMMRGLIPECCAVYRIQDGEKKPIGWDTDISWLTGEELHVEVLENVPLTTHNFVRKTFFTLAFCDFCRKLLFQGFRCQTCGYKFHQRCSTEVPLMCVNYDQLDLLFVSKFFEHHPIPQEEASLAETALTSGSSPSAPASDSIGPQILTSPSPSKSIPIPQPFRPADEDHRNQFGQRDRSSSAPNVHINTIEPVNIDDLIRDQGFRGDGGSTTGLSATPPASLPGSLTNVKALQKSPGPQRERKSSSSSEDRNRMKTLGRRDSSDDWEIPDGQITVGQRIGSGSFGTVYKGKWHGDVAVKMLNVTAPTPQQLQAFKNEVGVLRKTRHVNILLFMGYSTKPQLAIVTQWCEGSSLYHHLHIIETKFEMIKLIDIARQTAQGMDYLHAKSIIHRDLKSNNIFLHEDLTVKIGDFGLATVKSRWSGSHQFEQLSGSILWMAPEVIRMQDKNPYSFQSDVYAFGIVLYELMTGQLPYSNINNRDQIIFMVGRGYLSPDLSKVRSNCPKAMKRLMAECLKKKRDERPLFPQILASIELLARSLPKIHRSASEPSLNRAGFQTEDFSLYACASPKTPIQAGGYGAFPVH
# Sequence of Serine/threonine-protein kinase B-raf (Homo sapiens), P15056 [V600E] (P15056 whole entry V600E): as the sequence (P15056 whole entry) above, with V600E counted along it
SMILES,inhibition [1],inhibition [2],inhibition [3],inhibition [4],inhibition [5],inhibition [6],inhibition [7],inhibition [8],inhibition [9],inhibition [10]
CS(=O)(=O)CCNCc1nc(-c2ccc3ncnc(Nc4ccc(F)c(Cl)c4)c3c2)cs1,3.05%,-0.53%,9.54%,-0.36%,-0.71%,1.66%,3.47%,1.41%,3.88%,-0.76%
COc1cc2ncn(-c3cc(O[C@H](C)c4ccccc4Cl)c(C(N)=O)s3)c2cc1OC,37.6%,4.24%,17.8%,2.5%,7.57%,4.31%,3.59%,4.51%,3.77%,1.34%
COc1ccc(-c2coc3ncnc(N)c23)cc1,0.37%,1.25%,2.89%,0.06%,4.55%,4.66%,7.42%,6.07%,6.81%,2.99%
CC1=C(C(=O)Nc2ccc3[nH]ncc3c2)C(c2ccc(F)cc2)NC(=O)N1 (stereo not given),2.1%,2.93%,3.94%,2.76%,1.91%,3.64%,5.71%,2.81%,6.38%,1.97%
CCc1cccc(NC(=O)Nc2ccc(Oc3ccc4nc(NC(=O)OC)[nH]c4c3)cc2)c1,21.4%,0.83%,-1.93%,0.4%,-1.32%,9.12%,12.2%,9.23%,13.8%,-5.43%
c1cnn2ncc(-c3ccnc(Nc4ccc5c(c4)OCCO5)n3)c2c1,25%,6.25%,18.3%,0.79%,9.39%,9.37%,33.3%,8.24%,31%,-0.29%
CC(=O)Nc1cccc(C#Cc2cncnc2Nc2ccc(OCc3cccc(F)c3)c(Cl)c2)n1,1.63%,4.46%,10.7%,2.6%,-0.49%,-1.65%,-3.08%,-2.42%,-2.04%,0.47%
COc1cccc(-n2ncc3c(N/N=C/c4cccc(F)c4)ncnc32)c1,8.11%,6.17%,31%,-0.37%,-0.02%,4.04%,5.91%,3.95%,5.71%,0.69%
CS(=O)(=O)CCN(CC#N)Cc1ccc(-c2ccc3ncnc(Nc4ccc(OCc5cccc(F)c5)c(Cl)c4)c3c2)o1,2.22%,-1.67%,2.4%,-3.82%,-0.8%,4.46%,1.74%,1.42%,2.17%,0.21%
CCn1c(-c2nonc2N)nc2cnc(Oc3cccc(NC(=O)c4ccc(OCCN5CCOCC5)cc4)c3)cc21,2.81%,3.49%,4.67%,-1.7%,-1.56%,4.86%,6.86%,5.41%,5.71%,-0.87%
COc1cc2ncn(-c3cc(OCc4ccccc4C(F)(F)F)c(C(N)=O)s3)c2cc1OC,10.3%,1.77%,7.91%,-2.01%,-1.32%,5.82%,4.85%,3.47%,3.52%,1.99%
COc1ccc(-c2ccncc2)cc1C(N)=O,0.74%,-1.44%,3.66%,-0.9%,1.01%,6.32%,8.48%,5.07%,5.66%,1.23%
Fc1cccc(COc2ccc(Nc3ncnc4sc(-c5cccs5)cc34)cc2Cl)c1,1.15%,0.57%,1.28%,-1.83%,1.54%,1.35%,2.73%,1.62%,1.65%,1.45%
NC(=O)c1cccc(Nc2nccc(Nc3cccc4[nH]ncc34)n2)c1,54.4%,32%,82.5%,-2.28%,4.64%,-3.03%,4.38%,-3.72%,3.75%,-3.86%
COC(=O)Nc1nc2cc(Oc3ccc(NC(=O)Nc4cccc(C(=O)O)c4)cc3)ccc2[nH]1,3.17%,0%,2.43%,-4.68%,-4.2%,-0.5%,-1.69%,-0.53%,-0.73%,-0.09%
CS(=O)(=O)CCNCc1ccc(-c2ccc3ncnc(Nc4ccc(OCc5cccc(F)c5)c(C(F)(F)F)c4)c3c2)o1,3.6%,0.9%,5.19%,-4.38%,-2.61%,6.3%,6.29%,7.33%,6.22%,2.93%
CCn1c(-c2nonc2N)nc2c(N3CCCC3)nccc21,-1.5%,-4.35%,4.6%,1.14%,2.3%,0.2%,4.02%,-2.4%,-2.63%,-1.29%

SMILES,inhibition [1],inhibition [2],inhibition [3],inhibition [4],inhibition [5],inhibition [6],inhibition [7],inhibition [8],inhibition [9],inhibition [10]
CN(C)c1cc2c(Nc3ccc4nc(Cc5ccccc5)[nH]c4c3)ncnc2cn1,4.25%,9.2%,37%,6.34%,12.4%,7.82%,7.35%,7.73%,11.2%,-7.41%
Nc1nc(-c2ccc3c(c2)C(=Cc2cc(Br)c(O)c(Br)c2)C(=O)N3)cs1,2.67%,-4.7%,6.08%,0.01%,-1.62%,4.51%,13.7%,3.07%,14.7%,2.35%
CS(=O)(=O)CCNCc1ccc(-c2ccc3ncnc(Nc4ccc(OCc5ccccc5)c(Cl)c4)c3c2)o1,2.01%,7.69%,39.4%,-7.6%,-0.02%,0.1%,1.24%,1.67%,1.38%,-1.06%
CCn1c(-c2nonc2N)nc2c(C#CC(C)(C)O)nc(CN3CCCC3)cc21,-1.52%,-0.41%,5.7%,2.82%,1.75%,-1.46%,-1.6%,-1.31%,-0.8%,-3.54%
O=C1NC(=O)C(N2CCc3ccccc32)=C1c1ccc(Cl)cc1,3.19%,0.13%,1.35%,3.14%,4.58%,6%,7.8%,6.55%,6.79%,0.98%
COc1cc2ncn(-c3cc(OCc4ccccc4Cl)c(C(N)=O)s3)c2cc1OC,9.65%,3.58%,17.9%,-2.94%,0.47%,2.05%,2.15%,1.45%,2.82%,0.16%
NS(=O)(=O)c1ccc(N/N=C2\C(=O)Nc3ccc(C(=O)NCCc4c[nH]cn4)cc32)cc1,21.7%,2.67%,11.8%,1.45%,5.13%,7%,16.5%,6.04%,15.9%,-2.7%
COC(=O)Nc1nc2cc(Oc3cccc(NC(=O)Nc4cc(C(F)(F)F)ccc4F)c3)ccc2[nH]1,-0.81%,0.2%,3.07%,0.93%,1.74%,-0.27%,4.25%,0.34%,6.29%,-0.45%
Cc1ccc(NC(=O)c2ccnc(N3CCCC3)c2)cc1-c1ccc(C(=O)NCC2CC2)cc1,1.97%,2.17%,3.08%,-2.27%,0.03%,8.24%,14.7%,7.57%,15%,4.02%
COc1ccccc1Nc1ncc(-c2ccccc2)o1,2.12%,2.01%,6.48%,0.73%,4.36%,6.58%,7.19%,4.73%,3.58%,3.32%
CC1=C(C(=O)Nc2ccc3[nH]ncc3c2)C(c2ccc3ccccc3c2)CC(=O)N1 (stereo not given),6.2%,16.6%,62.9%,3.08%,2.98%,8.21%,43.5%,8.51%,45.2%,1.05%
CCn1c(-c2nonc2N)nc2cncc(C(=O)N3CC[C@H](N)C3)c21,6.78%,1.84%,5.96%,-1.89%,-1.69%,6.39%,7.03%,7.1%,6.82%,12.6%
O=C(Nc1n[nH]c2nc(-c3ccco3)c(Br)cc12)C1CC1,4.49%,4.26%,13.8%,1.19%,3.08%,5.54%,5.7%,6.02%,5.23%,1.52%
O=C1Nc2ccc(C(=O)c3ccco3)cc2C1=Cc1cc(Cl)c(O)c(Cl)c1,8.57%,2.58%,15.8%,2.14%,3.97%,11.8%,26.7%,12.5%,27.4%,2.35%
O=C1NC(=O)C(c2ccccc2Cl)=C1Nc1cccc(O)c1,1.2%,1.06%,-1.97%,1.65%,0.4%,3.05%,3.21%,3.01%,2.95%,4.73%
COc1cc(C=NNc2ncnc3c2cnn3-c2ccccc2)ccc1O,33.5%,21.5%,64.9%,3.12%,9.72%,2.6%,2.66%,2.03%,2.54%,-0.56%
